Tau fibril ThT: tau fibrillization inhibition (ThT binding); Potency, µM (series often up to 57.4 µM), without a hit: at the highest dose activity, negative = inhibition, most hits filed as inhibitors; recombinant tau K18 P301L, heparin-induced fibrillization, ThT fluorescence; 270,000 tested, 2.1% active; P10636; further: potency means the concentration at half of the fitted maximal effect; on the % scale 0 is the no-effect control and ±100 the full control effect; nearly all actives have a fitted effect of over 55% in size
Target sequence (P10636 561-689 P618L limits assumed): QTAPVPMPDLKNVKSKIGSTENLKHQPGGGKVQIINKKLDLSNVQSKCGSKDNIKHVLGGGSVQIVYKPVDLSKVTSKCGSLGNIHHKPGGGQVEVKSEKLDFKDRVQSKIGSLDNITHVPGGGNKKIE
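Heparin-induced fibrillization of the P301L-mutant K18 repeat-domain fragment of human tau was followed by ThT binding in quantitative high-throughput format.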
JMJD2E inh: blocks human JMJD2E demethylase activity | JMJD2E catalytic domain, FDH-coupled NADH fluorescence (FDH is formaldehyde dehydrogenase) | AID 2147 | 230,000 tested, 1.6% active | Potency, µM (doses to about 57.1 µM), without a hit: at the top dose activity change, negative = inhibition, most hits filed as inhibitors; active means well fitted inhibition curve with a large enough effect, not every such curve was filed as active; inconclusive means small, poorly fitted or top-dose-only effect, or another doubt; inactive means no such curve, though single readings can be large or run the other way;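 further: potency means the concentration at half of the fitted maximal effect; 0% = wells with enzyme and -100% = buffer wells without enzyme; nearly all actives have a fitted effect of over 50% in size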
Tau fluor cs: counter-screen for tau fibril formation inhibitors; tau K18 P301L Alexa594 fluorescence, heparin fibrillization; Potency, µM (series often up to 57.7 µM), for the others: top-dose activity change, negative = decrease; 280,000 tested, 0.93% active; further: potency means the concentration at half of the fitted maximal effect; on the % scale 0 is the no-effect control and ±100 the full control effect; nearly all actives have a fitted effect of over 55% in size
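Human tau K18 P301L (15 uM unlabeled, 0.24 uM Alexa 594-labeled) in 100 mM sodium acetate pH 7 with 20 uM heparin, 6 hr at 37 C. ThT 30 uM added, 1 hr ambient; Alexa 594 FP and total fluorescence read at 555/632 nm.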
LMNA splice mod: modulators of lamin A splicing. HeLa LMNA splicing GFP/RFP minigene ratio, 48 h. Potency, µM (highest dose often 46.1 µM), without a hit: at the highest dose ratio change, negative = inhibition, most hits filed as inhibitors. 200,000 tested, 0.01% active. AID 1487; active means well fitted inhibition curve with a large enough effect in the signal ratio, with a control signal flat, not every such curve was filed as active; inconclusive means small, poorly fitted or top-dose-only effect, or effect the other way, or a change in a side signal; the % refers to the signal ratio; further: potency means the concentration at half of the fitted maximal effect; on the % scale 0 is the no-effect control and ±100 the full control effect
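S3 HeLa cells stably expressing lamin A-EGFP splicing minigene plus DsRed2, 600 cells/well, 48 h compound exposure at 37C. Laser-scanning cytometry; analysed as GFP (500-530 nm)/RFP (575-640 nm) total intensity ratio; 0.5% DMSO vehicle.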
CBFb RUNX1 block: inhibitors of human CBF-beta and RUNX1 interaction. Q01196+Q13951. 230,000 tested, under 10 active. AID 1477. Potency, µM (titrated, usually from 59.8 µM), for the others: at the highest dose activity, negative = inhibition, usual class: inhibitors. AlphaScreen CBFb-His/RUNX1-biotin binding, biochemical; further: % of control where 0% means no effect
Target sequence (Q01196 whole entry, looked up): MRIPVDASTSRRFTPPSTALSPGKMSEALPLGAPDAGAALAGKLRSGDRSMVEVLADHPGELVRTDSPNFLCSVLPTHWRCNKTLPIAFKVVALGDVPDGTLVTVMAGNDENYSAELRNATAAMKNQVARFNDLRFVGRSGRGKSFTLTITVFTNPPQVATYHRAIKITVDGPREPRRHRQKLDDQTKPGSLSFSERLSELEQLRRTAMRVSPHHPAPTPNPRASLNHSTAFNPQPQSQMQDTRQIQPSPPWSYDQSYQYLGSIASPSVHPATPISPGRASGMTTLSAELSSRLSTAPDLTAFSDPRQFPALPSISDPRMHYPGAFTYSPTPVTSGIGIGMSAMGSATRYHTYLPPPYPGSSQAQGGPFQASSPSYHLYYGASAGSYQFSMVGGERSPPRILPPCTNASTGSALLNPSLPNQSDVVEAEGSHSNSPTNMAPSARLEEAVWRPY
Target sequence (Q13951 whole entry, looked up): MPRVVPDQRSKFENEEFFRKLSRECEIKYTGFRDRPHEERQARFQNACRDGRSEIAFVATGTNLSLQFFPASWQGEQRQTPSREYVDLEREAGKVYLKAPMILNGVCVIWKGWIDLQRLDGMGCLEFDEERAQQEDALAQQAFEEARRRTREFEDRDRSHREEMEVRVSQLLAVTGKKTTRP
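Interaction loss through any mechanism counts as activity. Pre-formed complex of His-CBF-beta and biotin-RUNX1 (30 nM apiece) is incubated with compound 15 min, then with 50 ng nickel and 50 ng streptavidin beads for 90 min before AlphaScreen detection.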
Tau fibril FP: inhibitors of human tau fibril formation. P10636. K18 P301L tau heparin fibrillization, Alexa594 FP, 6 h. Potency, µM (highest dose often 57.7 µM), for the others: at the top dose activity, negative = inhibition, hits mostly inhibitors. 280,000 tested, 0.39% active. AID 1468; further: potency means the concentration at half of the fitted maximal effect; on the % scale 0 is the no-effect control and ±100 the full control effect; nearly all actives have a fitted effect of over 55% in size
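Recombinant K18 P301L […], labeled with Alexa 594 at 0.24 uM over 15 uM unlabeled; heparin inducer 20 uM final; 37 C, 6 hr; FP endpoint.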
An asterisk follows results filed as active; ? = inconclusive; . = no result given; [ ] = another dose, or the depositor's remark. In the library only some 3.2% were active in any assay of this set; here they are far more common. Unless noted, the call rests on the fitted dose curve; in most records, active means well fitted curve in the direction sought with a large enough effect; inconclusive means small, poorly fitted or top-dose-only effect, or another doubt; inactive means no such curve, though single readings can be large; an effect the other way counts as inactive or inconclusive.

SMILES	Tau fibril ThT	JMJD2E inh	Tau fluor cs	LMNA splice mod	CBFb RUNX1 block	Tau fibril FP
COc1ccc(-c2cc(C(=O)OCC(=O)Nc3ccc4c(c3)OCO4)c3ccccc3n2)cc1	?	?	8.91µM*[quencher]	-1.6%	-2.0%	-13.0%
COC(=O)c1ccc(-c2noc(CN(C)CCC3CCCCO3)n2)cc1 (stereo unspecified)	11.2µM*	-17.0%	-44.5%	?	?	-82.5%
CC(/C=N/Nc1nnc2c(n1)[nH]c1ccccc12)=C\c1ccco1	6.31µM*	0.6%	?	10.8%	0.2%	-12.4%
Clc1ccc2c(c1)NC(c1ccncc1)=NC(c1cccs1)=N2	?	.	?	.	.	-0.4%
Cc1onc(-c2c(F)cccc2Cl)c1C(=O)OCC(=O)c1c[nH]c2ccccc12	-3.3%	-9.3%	17.8µM*[quencher]	.	11.4%	17.8µM*
CCCCCOc1ccc(C(=O)N(Cc2ccccc2)C2CCS(=O)(=O)C2)cc1 (stereo unspecified)	-10.5%	.	-5.8%	-1.6%[46 µM]	.	10.0%
O=C(/C=C/c1cccc(Cl)c1)Nc1ncccn1	-10.2%	5.5%	-3.1%	?	-0.8%	3.2%
COc1ccc(S(=O)(=O)c2c(SC)nn(CC(=O)Nc3ccc(C)c(Cl)c3)c2N)cc1	7.2%	.	?	.	.	25.1µM*
Cc1ncoc1C(=O)Nc1nccs1	?	-5.4%	-12.2%	2.5%	1.3%	1.7%
CN(C(=S)Nc1ccc(Oc2ccccc2)cc1)c1ccc(O)cc1	-2.4%	5.3%	-4.2%	?	20.9%	0.2%
N#C/C(=C\c1ccc(N2CCOCC2)o1)c1ccccc1	14.1µM*	?	?	?	?	?
CC(C)CCNC(=O)C1CCN(c2nc3ccc(Cl)cc3[nH]2)CC1	-11.8%	.	-15.7%	8.0%[46 µM]	.	7.6%
O=C(CCN1CCN(C(c2ccccc2)c2ccccc2)CC1)N/N=C/c1ccc(O)cc1O	-16.0%	?	15.8µM*[quencher]	?	-24.9%	?
COc1ccc2oc(=O)c(-c3nc(C)cs3)cc2c1	?	?	-14.6%	1.8%	13.5%	-12.5%
CC(=O)OCCBr	.	.	.	.	17.7%	.
Cc1ccc(C(=O)Nn2c(O)c(C=C3N=c4ccccc4=N3)sc2=S)cc1	?	-4.3%	?	?	-22.3%	-13.9%
COc1ccccc1CNC(=O)CCc1c(C)nn(-c2ccc(N3CCCCC3)nn2)c1C	2.3%	.	0.7%	-0.3%[46 µM]	.	-6.5%
Cc1ccc(-n2c(O)c(/C=N/c3ncn[nH]3)c3ccccc3c2=O)cc1	-7.3%	?	4.7%	.	20.8%	4.3%
COc1cc(/C=C(\C#N)C(=O)NCCc2ccccc2)cc(OC)c1O	?	-12.7%	-29.1%	.	4.8%	1.9%
Nc1nn(-c2ccccc2)c(N)c1N=Nc1ccccc1	5.01µM*	4.8%	-27.6%	?	-27.5%	3.9%
COc1ccc(C2/C=C\CN(CC(C)C)C(C)C(=O)N2Cc2ccc(F)cc2)cc1 (stereo unspecified)	.	.	.	.	19.6%	.
CCC(C)Nc1nc(N)c([N+](=O)[O-])c(Nc2cc(OC)ccc2OC)n1 (stereo unspecified)	15.8µM*	?	17.8µM*[quencher]	.	?	-10.9%
C/C(=N\NC(=O)CSCc1ccccc1Cl)c1cc(O)ccc1O	?	4.47µM*	?	?	?	?
CC(=O)Nc1nonc1-c1nnc(SCc2ccc(F)cc2)n1C	-12.2%	.	-20.4%	19.2%[46 µM]	.	-1.5%
CCOc1ccc2nc3cc(N)ccc3c(N)c2c1	7.08µM*	?	12.6µM*[quencher]	?	-13.4%	?
SMILES	Tau fibril ThT	JMJD2E inh	Tau fluor cs	LMNA splice mod	CBFb RUNX1 block	Tau fibril FP
N#C/C(=C\c1ccc(N2CCOCC2)cc1)c1ccccc1	?	6.8%	?	?	-13.7%	10.7%
COc1cc(/C=C2/CCC/C(=C\c3cc(O)c(OC)c(Cl)c3)C2=O)cc(Cl)c1O	11.2µM*	0.4%	?	?	-22.7%	?
O=C(O)c1ccc(N=Nc2c(O)[nH]c3ccccc23)cc1	15.8µM*	-9.1%	-10.1%	?	-6.7%	5.3%
O=C(Nc1cccc(F)c1)c1cccnc1NCCc1ccccc1	0.6%	?	?	-2.4%	?	17.8µM*
O=C(O)[C@H]1[C@H]2C[C@H]3c4[nH]c5ccccc5c4CCN3C[C@@H]2CC[C@@H]1O	?	?	-19.4%	.	25.9%[21.7 µM]	-8.0%
COc1ccc(-c2nc(SCC(=O)Nc3ccccc3)c(-c3ccc(F)cc3)[nH]2)cc1OC	?	.	7.08µM*[quencher]	.	.	?
CC1CCCN(c2ccc(C(=O)Nc3nnc(C4CC4)s3)cc2[N+](=O)[O-])C1 (stereo unspecified)	3.98µM*	6.9%	-25.1%	3.5%	-16.6%	?
COc1cc(-c2oc3cc(O)ccc3c(=O)c2O)ccc1O	?	?	?	?	.	9.3%
O=C(/C=C/c1ccc(O)cc1)c1ccccc1O	17.8µM*	?	?	.	2.3%	4.6%
CN(C)c1ccc(-c2nc(NCc3cccnc3)c3ccccc3n2)cc1	14.1µM*	?	17.8µM*[quencher]	?	.	-9.7%
CC(=O)N1CCc2c(sc3c2c(=O)n(Cc2ccccc2)c(=O)n3CC(=O)Nc2ccc(C)c(F)c2)C1	?	.	?	.	.	28.2µM*
Cc1ccc(CNc2ccc(Cl)cc2[N+](=O)[O-])cc1	?	2.5%	-24.9%	10.7%	-11.5%	-3.1%
CCOC(=O)c1sc(NC(=O)c2cc(-c3ccccc3C)nc3ccccc23)c(C#N)c1C	?	?	?	?	-1.2%	-7.2%
O=c1[nH]c(SCc2c(F)cccc2Cl)nc2c1CCC2	-1.7%	.	2.5%	.	.	1.4%
COc1ccc(-n2c(C)cc(/C=C3\SC(=S)NC3=O)c2C)cc1	?	?	-26.8%	?	1.2%	-8.2%
Cc1ccc(NC(=S)NNC(=O)c2ccc(N3CCOCC3)c([N+](=O)[O-])c2)cc1Cl	11.2µM*	2.3%	?	?	-0.5%	?
O=C(CN1C(=O)S/C(=C\c2ccc(Cl)cc2)C1=O)NNC(=O)c1ccccc1O	-1.4%	17.8µM*	-21.9%	?	-15.1%	?
CCC1S/C(=N/C(=O)NC2CCCCC2)NC1=O (stereo unspecified)	-6.6%	-3.2%	-8.1%	4.4%	14.2%	-12.0%
Cc1cccc(NC(=O)CSc2nc(-c3cccc(C)c3)nc3c2Cc2c(CO)cnc(C)c2O3)c1	-4.2%	.	-9.9%	.	.	0.6%
